Assay outcomes deposited in PubChem by National Center for Advancing Translational Sciences (NCATS).
Hits are enriched below; roughly 11% of the tested compounds scored in any of these assays.
Tau fibril ThT – blocks human tau fibril formation measured by thioflavin T; P10636; AID 1460; recombinant tau K18 P301L, heparin-induced fibrillization, ThT fluorescence; Potency, µM (titrated, usually from 57.4 µM), for the others: top-dose activity, negative = inhibition, actives largely listed as inhibitors; hit rate 2.1% among 270,000; note: potency is the fitted concentration of half-maximal effect; nearly all actives have a fitted effect of over 55% in size
Target sequence (P10636 561-689 P618L limits assumed): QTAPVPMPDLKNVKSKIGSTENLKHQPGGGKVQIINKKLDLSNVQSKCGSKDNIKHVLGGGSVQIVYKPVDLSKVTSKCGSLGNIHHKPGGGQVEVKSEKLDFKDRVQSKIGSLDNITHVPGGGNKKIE
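Heparin-induced fibrillization of the P301L-mutant K18 repeat-domain fragment of human tau was followed by ThT binding in quantitative high-throughput format.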
FBPA coupling cs – inhibits coupling enzyme system, counter-screen for aldolase hits. hit rate 0.67% among 290,000. activity change, negative = inhibition, % at 58.2 µM, hits read low. AID 2472. coupling enzyme system counterscreen, AmpLite Red fluorescence; in the data active = activity change below about -30%
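First, compound is pin-transferred into glyceraldehyde-3-phosphate coupling-enzyme reagent at 57.5 uM final and held 10 min at RT. Next, substrate, coupling system and AmpLite Red are added. After 20 min RT, fluorescence (525/598 nm) is read.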
Tau fibril FP – inhibitors of human tau fibril formation; P10636; K18 P301L tau heparin fibrillization, Alexa594 FP, 6 h; Potency, µM (highest dose often 57.7 µM), inactives show top-dose activity, negative = inhibition, actives largely listed as inhibitors; hit rate 0.39% among 280,000; note: potency is the fitted concentration of half-maximal effect; nearly all actives have a fitted effect of over 55% in size
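FP of Alexa 594-tau after heparin (20 uM) induction. Substrate: human K18 P301L, 15 uM unlabeled, 0.24 uM labeled. Buffer 100 mM sodium acetate pH 7. 6 hr, 37 C.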
Sfp inh – Sfp phosphopantetheinyl transferase inhibition; Potency, µM, without a hit: largest response in the series, negative = inhibition, usual class: inhibitors; hit rate 3.5% among 310,000; AID 1490; Q9F4F7; Biochemical Sfp PPTase activity, qHTS;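 note: the enzyme is Sfp with the accession as filed and its product quenches rhodamine fluorescence; potency is the fitted concentration of half-maximal effect; 0% = enzyme reaction without inhibitor and -100% = no enzyme wells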
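Buffer: 50 mM Hepes-Na pH 7.6, 10 mM MgCl2, 0.01% Nonidet P-40, 0.01% BSA. Enzyme 15 nM, pre-exposed to compound 15 min; substrates then added and fluorescence change tracked over 30 min.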
Tau fluor cs – counter-screen for tau fibril formation inhibitors; hit rate 0.93% among 280,000; Potency, µM (doses to about 57.7 µM), inactives show top-dose activity change, negative = decrease; tau K18 P301L (four-repeat tau fragment) Alexa594 fluorescence, heparin fibrillization; note: potency is the fitted concentration of half-maximal effect; nearly all actives have a fitted effect of over 55% in size
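Human K18 P301L tau (15 uM unlabeled plus 0.24 uM Alexa 594-labeled, final) in 100 mM sodium acetate pH 7 was mixed with compound and 20 uM heparin and incubated 6 hr at 37 C.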
G9a block – G9a (human) methyltransferase inhibition | hit rate 8.8% among 350,000 | Potency, µM (series often up to 102 µM), for the others: at the top dose activity, negative = inhibition, actives largely listed as inhibitors | G9a H3K9 monomethylation, AlphaScreen, 2 h | Q96KQ7; note: potency is the fitted concentration of half-maximal effect; nearly all actives have a fitted effect of over 75% in size
Target sequence (Q96KQ7 913-1193 limits assumed): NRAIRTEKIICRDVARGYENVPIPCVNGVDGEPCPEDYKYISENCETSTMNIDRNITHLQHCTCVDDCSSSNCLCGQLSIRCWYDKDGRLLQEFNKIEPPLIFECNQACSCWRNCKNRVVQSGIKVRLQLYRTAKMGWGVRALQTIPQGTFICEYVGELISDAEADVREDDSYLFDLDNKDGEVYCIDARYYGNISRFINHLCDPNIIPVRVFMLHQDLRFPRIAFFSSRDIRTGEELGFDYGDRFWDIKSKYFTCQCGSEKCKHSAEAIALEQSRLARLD
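Quantitative HTS format: methyltransferase activity on a biotin-tagged H3K9 peptide is measured by AlphaScreen, using a rabbit anti-monomethyl-H3K9 antibody with streptavidin donor and anti-IgG acceptor beads. Final levels are 20 nM enzyme, 500 nM peptide, 20 uM SAM; 2 h RT.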
Starred values were filed as active, the others as inactive; ? = inconclusive; nt = no result given; [ ] = another dose, or the depositor's remark. Unless noted, calls come from the whole dose curve; as a rule, active = well fitted curve in the direction sought with a large enough effect; inconclusive = small, poorly fitted or top-dose-only effect, or another doubt; inactive = no such curve, though single readings can be large; an effect the other way counts as inactive or inconclusive. Unless noted, % is set by controls: 0 for no effect and ±100 for the full control effect.

SMILES | Tau fibril ThT | FBPA coupling cs | Tau fibril FP | Sfp inh | Tau fluor cs | G9a block
O=C(O)C(O)Cc1c[nH]c2ccccc12 (centres undefined) | -8% | -1 | 4% | -3% | -12% | -13%
CC(C)NS(=O)(=O)c1ccc(CCC(=O)N2CCC(C(N)=O)CC2)cc1 | ? | -31* | -11% | -23% | -27% | nt
O=C(NCCCNCCCNC(=O)c1ccc(/C=N/O)nc1)c1ccc(/C=N/O)nc1 | nt | 4 | -1% | 14µM* | -11% | nt
CC1CCCCN1C(=O)CSc1nc2ccccc2nc1Cc1ccccc1 (centres undefined) | -11% | nt | 1% | nt | -11% | 10%[59 µM]
CCN1CCN(CCOc2ccccc2-c2ccccc2)CC1 | -1% | -1 | 4% | -30% | 4% | 10µM*
CCc1nnc(NC(=O)CN2CCN(c3cccc(OC)c3)CC2)s1 | -16% | 2 | 4% | -7% | -13% | 14µM*
NS(=O)(=O)c1ccc(Sc2ccccn2)c([N+](=O)[O-])c1 | -5% | 0 | 0% | 16% | -9% | 0%
Cc1nc(S/C(C(=O)O)=C2/C(=O)Nc3ccccc32)n[nH]1 | nt | 2 | 5% | ? | -23% | 35µM*
CCc1nnc(NC(=O)CN2CCN(Cc3cccc(OC)c3)CC2)s1 | nt | 1 | nt | -4% | nt | -13%
CCS(=O)(=O)c1ncc(Cl)c(C(=O)N2CCN(c3cccc(Cl)c3)CC2)n1 | ? | nt | -20% | nt | -3% | 13µM*
Cc1ccc(CSC2=Nc3ccccc3C3=NC(CC(=O)NCc4ccco4)C(=O)N23)cc1 (centres undefined) | ? | -13 | -7% | 35µM* | -8% | ?
C=CCN1C(=O)/C(=C\C(C)=C\c2ccccc2)SC1=S | nt | 0 | nt | 11% | nt | 24%[0.501 µM]
CCCCc1ccc(N2C(=O)[C@@H]3C(CC(N)=O)NC4(C(=O)Nc5ccc(F)cc54)[C@@H]3C2=O)cc1 (some centres undefined) | -7% | -1 | ? | -18% | -22% | 40µM*
Cc1cc(C)n2nc(SCC(=O)N/N=C/c3ccccn3)nc2n1 | -10% | 1 | -3% | 56µM* | 3% | 8.9µM*
COc1ccc(N(CC(=O)NC2CC3CCC2C3)S(=O)(=O)c2ccc(C)c([N+](=O)[O-])c2)cc1 (centres undefined) | nt | 0 | nt | 5% | nt | -19%
Oc1c(N=NC(=S)Nc2ccccc2F)c2ccccc2n1Cc1ccccc1F | ? | 0 | 1% | 2% | ? | 11µM*
O=C(CSc1nc(-c2ccc(F)cc2)[nH]c1-c1ccc(F)cc1)Nc1ccc2c(c1)OCCO2 | ? | nt | -14% | nt | 8.9µM*[quencher] | 12%[59 µM]
CCC(=O)Nc1ccc(Nc2ccccc2)cc1 | ? | -1 | 11% | 18% | -27% | 50µM*
CCN(C/C=C/c1ccccc1OC)Cc1ccccc1 | nt | 0 | nt | -13% | nt | nt
COCCCN1C(=O)C(=O)/C(=C(/O)c2ccc(OC)cc2)C1c1cccc(OC)c1 (centres undefined) | -4% | 3 | -7% | 11% | 1% | ?
COc1ccc(NC(=O)Cn2nnc(-c3ccccc3NS(=O)(=O)c3ccccc3)n2)cc1 | 13% | -14 | 16µM* | 29% | ? | 8%[59 µM]
O=C(COC(=O)c1ccccn1)NCc1ccc(Cl)cc1Cl | nt | nt | nt | nt | nt | 28µM*
O=[N+]([O-])c1ccc(NC(=S)N2CCCC2)cc1 | nt | 4 | nt | 11% | nt | 21%
CN(CC(=O)NCc1ccco1)C(=O)C1CC(=O)N(c2ccc3c(c2)OCCO3)C1 (centres undefined) | nt | nt | nt | nt | nt | -5%[12.7 µM]
CC1(C)SC2C(NC(=O)Cc3ccccc3)C(=O)N2C1C(=O)O (centres undefined) | -11% | 6 | -8% | 27% | -16% | -4%[2.33 µM]
SMILES | Tau fibril ThT | FBPA coupling cs | Tau fibril FP | Sfp inh | Tau fluor cs | G9a block
O=C(C1CCCO1)N1CCN(S(=O)(=O)c2ccccc2)CC1 (centres undefined) | -18% | -1 | 1% | 9% | -11% | ?
COc1ccccc1N1CCN(CC(=O)NCC2CCCO2)CC1 (centres undefined) | -8% | 4 | -5% | -22% | -5% | 7.1µM*
CSc1ccc(/C=N\Nc2nncn2N)cc1 | nt | -2 | nt | 79µM* | nt | ?
CCCCC(=O)Nc1sc(C(=O)N(CC)CC)c(C)c1C(=O)OC | ? | 0 | -6% | 13µM* | -9% | 2.2µM*
COc1ccc(CCN(C)C(=O)C2CCCN(C3CCN(Cc4ccccc4)CC3)C2)cc1OC (centres undefined) | nt | 2 | nt | -24% | nt | 32µM*
Cn1cc(CCNC(=O)CC2C(=O)NCCN2Cc2cccc(Oc3ccccc3)c2)cn1 (centres undefined) | -16% | -1 | -4% | 0% | -10% | 35µM*
COc1ccc(C2=C/C(=C\c3ccc(OC(C)=O)cc3)C(=O)O2)cc1 | ? | 6 | 14% | -5% | -21% | -13%[59 µM]
COc1cc(OC)c(NC(=O)CCc2nc(C3=CCN(Cc4cccc(Cl)c4)CC3)no2)cc1Cl | ? | nt | 4% | nt | ? | ?
CC(C)(C)c1ccc(OCCC(=O)OCC(=O)NC2CC2)cc1 | nt | nt | nt | nt | nt | 23%[12.7 µM]
O=C(CSc1n[nH]c(-c2ccc(F)cc2)n1)NCc1ccccc1Cl | -8% | nt | -13% | nt | -19% | -10%[59 µM]
O=C(CSc1nnc2ccccn12)c1ccc2c(c1)OCCO2 | -11% | 0 | -8% | 9% | -4% | 40µM*
Cc1cccc(N2C(=O)CC(Sc3ncn[nH]3)C2=O)c1 (centres undefined) | -20% | 1 | -2% | 56µM* | -14% | 7.1µM*
CCn1cnc2cc(NCc3ccc(N(C)C)cc3)ccc21 | ? | -1 | 6% | -5% | 11µM*[quencher] | 11µM*
Cc1nc(SCC(=O)Nc2ccc3c(c2)OCCO3)nc(C)c1C | -4% | -3 | 0% | ? | -6% | 22µM*
CCN(CC)S(=O)(=O)c1cccc(-c2nc3n(n2)Cc2ccccc2-3)c1 | 3% | -2 | 0% | 11% | -9% | 50µM*
COCCNC(=S)N1CCN(c2nc(-c3ccc(F)cc3)cs2)CC1 | nt | 1 | nt | -4% | nt | 50µM*
CNCCCCOc1ccc(C(C)(C)C)cc1Cl | -5% | -3 | -1% | -7% | -5% | 14µM*
O=C1CCCN1C(=O)CSc1ccc2ccccc2n1 | nt | nt | nt | nt | nt | -9%[12.7 µM]
Cc1c(Cl)cccc1NC(=O)Cn1nc(C)c2sc3ccccc3c2c1=O | 1% | nt | -8% | nt | -11% | -25%[59 µM]
COc1ccc(-c2cn[nH]c2-c2ccc(OCc3ccccc3F)cc2O)cc1OC | -11% | -4 | ? | 31% | 13µM*[quencher] | ?
COc1ccccc1C(=O)Nc1ccc2nc(SCCOc3ccccc3C)sc2c1 | 4% | nt | -11% | nt | -21% | 46%[59 µM]
